For orientation: AC50 means the concentration giving half of the maximal activity seen.

Our source for the outcome and AC50 values is PubChem BioAssay (EPA / NIEHS).

A short description of test [1]: CEETOX_H295R_OHPROG: CeeTox H295R High-throughput Steroidogenesis Assay for OH-Progesterone (OHPROG) (AID 2283435).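 For AC50: human adrenal H295R cells primed 48 h with 10 µM forskolin; 17alpha-hydroxyprogesterone secreted into medium measured by HPLC-MS/MS.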 Particulars: actives raise or lower the signal. The method in brief:
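Secreted 17alpha-hydroxyprogesterone is read by tandem MS from media of forskolin-primed H295R cells dosed with chemical for 48 h. Activity is fitted in both directions against DMSO baseline; cytotoxic concentrations are re-tested diluted.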

The nature of test [2]: CEETOX_H295R_CORTISOL: CeeTox H295R High-throughput Steroidogenesis Assay for Cortisol (AID 2283438).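 Note: cortisol secreted into medium quantified by LC-MS/MS.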 The note with it: actives raise or lower the signal. The method in brief:
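Human adrenocortical H295R cells (passage ≤10) received test chemicals for 48 h after forskolin priming. Secreted cortisol was measured by LC-MS/MS.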

The nature of test [3]: CEETOX_H295R_DOC: CeeTox H295R High-throughput Steroidogenesis Assay for DOC (AID 2283439). Particulars: actives raise or lower the signal. The method in brief: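 Secreted DOC was quantified from H295R media by HPLC-MS/MS after 48 h chemical exposure following 48 h forskolin (10 uM) prestimulation. Values were fitted in both directions relative to DMSO, the negative control and baseline.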

The nature of test [4]: CEETOX_H295R_ESTRADIOL: CeeTox H295R High-throughput Steroidogenesis Assay for Estradiol (AID 2283440).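 Note: estradiol secreted into medium quantified by LC-MS/MS after dansyl derivatisation.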 The note with it: actives raise or lower the signal. The method in brief: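 H295R cells pre-stimulated 48 h with 10 uM forskolin, then exposed 48 h to chemical in 0.1% DMSO. Medium estradiol quantified by MTBE extraction, dansyl derivatisation and HPLC-MS/MS; bidirectional fit versus DMSO; MTT viability required >/=70%.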

Test [5] can be described thus: CEETOX_H295R_ESTRONE: CeeTox H295R High-throughput Steroidogenesis Assay for Estrone (AID 2283441).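 Note: estrone secreted into medium measured by LC-MS/MS after dansyl derivatization.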 Particulars: actives raise or lower the signal. The method in brief:
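H295R cells; 48 h forskolin (10 uM) prestimulation; 48 h compound exposure, 0.1% DMSO final. Medium estrone: MTBE extraction, dansyl derivatization, HPLC-MS/MS. Bidirectional fit vs DMSO.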

Test [6] can be described thus: CEETOX_H295R_PROG: CeeTox H295R High-throughput Steroidogenesis Assay for Progesterone (PROG) (AID 2283442).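 For AC50: human H295R adrenal cells primed with 10 µM forskolin before dosing.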 Particulars: actives raise or lower the signal. The method in brief:
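H295R adrenal cells prestimulated 48 h with 10 uM forskolin, then exposed 48 h to test chemical in 0.1% DMSO. Progesterone in medium quantified by HPLC-MS/MS after MTBE extraction; viability checked by MTT in same wells.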

Read-out in test [7]: Tumor necrosis factor receptor superfamily member 6 (Homo sapiens) (UniProt P25445)
Nature of the test: LTEA_HepaRG_FAS: Life Technologies and Expression Analysis (LTEA) Assay for Fas cell surface death receptor (FAS) using HepaRG (AID 2283447). The note with it: mRNA level, 48 h; actives raise or lower the signal. Summed up: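 Differentiated human HepaRG cells, pre-cultured 48 h, were exposed in duplicate for 48 h to 8-point half-log concentrations (top 100 uM, 0.5% DMSO) in serum-free induction medium; FAS mRNA measured by qRT-PCR, normalized to ACTB/GAPDH/POLR2A, bidirectional fit versus DMSO.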

Read-out in test [8]: Fatty acid synthase (Homo sapiens) (UniProt P49327)
Nature of the test: LTEA_HepaRG_FASN: Life Technologies and Expression Analysis (LTEA) Assay for Fatty Acid Synthase (FASN) using HepaRG (AID 2283448). The note with it: mRNA level, 48 h; actives raise or lower the signal. Summed up:
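Transcript-level assay: HepaRG liver cells are treated for 48 h across an eight-point range topping at 100 uM, and FASN mRNA, normalized to three housekeeping genes, is compared with DMSO controls in both directions.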

Read-out in test [9]: Cyclin D2 (CCND2), CCND2 (gene 894)
Nature of the test: LTEA_HepaRG_CCND2: Life Technologies and Expression Analysis (LTEA) Assay for Cyclin D2 (CCND2) using HepaRG (AID 2283449).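 Note: CCND2 transcript measured by TaqMan qRT-PCR and normalised to three housekeeping genes.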 Particulars: mRNA level, 48 h; actives raise or lower the signal. Summed up:
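Differentiated human HepaRG cells were exposed for 48 h in serum-free induction medium to eight half-log concentrations topping at 100 uM (0.5% DMSO vehicle). CCND2 mRNA was quantified by TaqMan qRT-PCR, normalised to ACTB, GAPDH and POLR2A, and fitted bidirectionally against DMSO.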

Read-out in test [10]: Cyclin Dependent Kinase Inhibitor 1A (CDKN1A), CDKN1A (gene 1026)
Nature of the test: LTEA_HepaRG_CDKN1A: Life Technologies and Expression Analysis (LTEA) Assay for Cyclin Dependent Kinase Inhibitor 1A (CDKN1A) using HepaRG (AID 2283450). The note with it: mRNA level, 48 h; actives raise or lower the signal. The method in brief:
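Differentiated HepaRG cells in serum-free induction medium, exposed 48 h in duplicate to eight half-log concentrations up to 100 uM in 0.5% DMSO. mRNA measured by TaqMan qRT-PCR, normalized to ACTB, GAPDH, POLR2A; bidirectional fit versus DMSO.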

Read-out in test [11]: Cyclin D1 (CCND1), CCND1 (gene 595)
Put plainly: LTEA_HepaRG_CCND1: Life Technologies and Expression Analysis (LTEA) Assay for Cyclin D1 (CCND1) using HepaRG (AID 2283451). Particulars: mRNA level, 48 h; actives raise or lower the signal. The method in brief: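 Differentiated HepaRG cells exposed 48 h in serum-free induction medium to eight half-log concentrations from 100 uM top, 0.5% DMSO, duplicates. CCND1 mRNA measured by Fluidigm TaqMan qRT-PCR, normalised to ACTB, GAPDH, POLR2A; bidirectional fit.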

Read-out in test [12]: catalase (CAT), CAT (gene 847)
Nature of the test: LTEA_HepaRG_CAT: Life Technologies and Expression Analysis (LTEA) Assay for catalase (CAT) using HepaRG (AID 2283452). Particulars: mRNA level, 48 h; actives raise or lower the signal. The method in brief:
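Differentiated HepaRG cells in serum-free induction medium were dosed 48 h in duplicate, eight half-log concentrations from 100 uM in 0.5% DMSO. Transcript measured by TaqMan qRT-PCR, normalised to ACTB/GAPDH/POLR2A, fitted bidirectionally against DMSO.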

Read-out in test [13]: flavin-containing dimethylaniline monooxygenases 3 (FMO3), FMO3 (gene 2328)
Put plainly: LTEA_HepaRG_FMO3: Life Technologies and Expression Analysis (LTEA) Assay for flavin-containing dimethylaniline monooxygenases 3 (FMO3) using HepaRG (AID 2283453). The note with it: mRNA level, 48 h; actives raise or lower the signal. Summed up: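 HepaRG, 48 h exposure, 8-pt half-log series from 100 uM, 0.5% DMSO vehicle, duplicates; FMO3 transcript by Fluidigm TaqMan qRT-PCR, housekeeping-normalized; gain/loss fit vs DMSO.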

Read-out in test [14]: Forkhead box O1 (FOXO1), FOXO1 (gene 2308)
Put plainly: LTEA_HepaRG_FOXO1: Life Technologies and Expression Analysis (LTEA) Assay for Forkhead box O1 (FOXO1) using HepaRG (AID 2283456). Particulars: mRNA level, 48 h; actives raise or lower the signal. The method in brief:
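Differentiated human HepaRG cells in serum-free induction medium were exposed in duplicate for 48 h to eight half-log concentrations (top 100 uM, 0.5% DMSO). FOXO1 mRNA was measured by TaqMan qRT-PCR, normalised to ACTB, GAPDH and POLR2A, and fitted bidirectionally against DMSO.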

Read-out in test [15]: growth arrest and DNA damage 45 (GADD45A), GADD45A (gene 1647)
Put plainly: LTEA_HepaRG_GADD45A: Life Technologies and Expression Analysis (LTEA) Assay for growth arrest and DNA damage 45 (GADD45A) using HepaRG (AID 2283458). Particulars: mRNA level, 48 h; actives raise or lower the signal. Summed up: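 Human HepaRG liver cells are treated in duplicate for 48 h with chemicals in 0.5% DMSO, highest concentration 100 uM. Expression is read by qRT-PCR and analyzed in both directions against vehicle.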

Read-out in test [16]: Forkhead box O3 (FOXO3), FOXO3 (gene 2309)
Nature of the test: LTEA_HepaRG_FOXO3: Life Technologies and Expression Analysis (LTEA) Assay for Forkhead box O3 (FOXO3) using HepaRG (AID 2283459). The note with it: mRNA level, 48 h; actives raise or lower the signal. The method in brief:
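Differentiated human HepaRG cells in serum-free induction medium were exposed in duplicate for 48 h to eight half-log concentrations up to 100 uM in 0.5% DMSO. FOXO3 mRNA was quantified by qRT-PCR, normalized to ACTB, GAPDH and POLR2A, with bidirectional fitting versus DMSO.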

Calls of active or inactive are those of the source. Rule for the calls: active = hit-call score of the fitted dose curve at least 0.9, where 1 is the maximum; inactive = score below 0.9.

Sequence of Fatty acid synthase (Homo sapiens) (P49327 whole entry, looked up): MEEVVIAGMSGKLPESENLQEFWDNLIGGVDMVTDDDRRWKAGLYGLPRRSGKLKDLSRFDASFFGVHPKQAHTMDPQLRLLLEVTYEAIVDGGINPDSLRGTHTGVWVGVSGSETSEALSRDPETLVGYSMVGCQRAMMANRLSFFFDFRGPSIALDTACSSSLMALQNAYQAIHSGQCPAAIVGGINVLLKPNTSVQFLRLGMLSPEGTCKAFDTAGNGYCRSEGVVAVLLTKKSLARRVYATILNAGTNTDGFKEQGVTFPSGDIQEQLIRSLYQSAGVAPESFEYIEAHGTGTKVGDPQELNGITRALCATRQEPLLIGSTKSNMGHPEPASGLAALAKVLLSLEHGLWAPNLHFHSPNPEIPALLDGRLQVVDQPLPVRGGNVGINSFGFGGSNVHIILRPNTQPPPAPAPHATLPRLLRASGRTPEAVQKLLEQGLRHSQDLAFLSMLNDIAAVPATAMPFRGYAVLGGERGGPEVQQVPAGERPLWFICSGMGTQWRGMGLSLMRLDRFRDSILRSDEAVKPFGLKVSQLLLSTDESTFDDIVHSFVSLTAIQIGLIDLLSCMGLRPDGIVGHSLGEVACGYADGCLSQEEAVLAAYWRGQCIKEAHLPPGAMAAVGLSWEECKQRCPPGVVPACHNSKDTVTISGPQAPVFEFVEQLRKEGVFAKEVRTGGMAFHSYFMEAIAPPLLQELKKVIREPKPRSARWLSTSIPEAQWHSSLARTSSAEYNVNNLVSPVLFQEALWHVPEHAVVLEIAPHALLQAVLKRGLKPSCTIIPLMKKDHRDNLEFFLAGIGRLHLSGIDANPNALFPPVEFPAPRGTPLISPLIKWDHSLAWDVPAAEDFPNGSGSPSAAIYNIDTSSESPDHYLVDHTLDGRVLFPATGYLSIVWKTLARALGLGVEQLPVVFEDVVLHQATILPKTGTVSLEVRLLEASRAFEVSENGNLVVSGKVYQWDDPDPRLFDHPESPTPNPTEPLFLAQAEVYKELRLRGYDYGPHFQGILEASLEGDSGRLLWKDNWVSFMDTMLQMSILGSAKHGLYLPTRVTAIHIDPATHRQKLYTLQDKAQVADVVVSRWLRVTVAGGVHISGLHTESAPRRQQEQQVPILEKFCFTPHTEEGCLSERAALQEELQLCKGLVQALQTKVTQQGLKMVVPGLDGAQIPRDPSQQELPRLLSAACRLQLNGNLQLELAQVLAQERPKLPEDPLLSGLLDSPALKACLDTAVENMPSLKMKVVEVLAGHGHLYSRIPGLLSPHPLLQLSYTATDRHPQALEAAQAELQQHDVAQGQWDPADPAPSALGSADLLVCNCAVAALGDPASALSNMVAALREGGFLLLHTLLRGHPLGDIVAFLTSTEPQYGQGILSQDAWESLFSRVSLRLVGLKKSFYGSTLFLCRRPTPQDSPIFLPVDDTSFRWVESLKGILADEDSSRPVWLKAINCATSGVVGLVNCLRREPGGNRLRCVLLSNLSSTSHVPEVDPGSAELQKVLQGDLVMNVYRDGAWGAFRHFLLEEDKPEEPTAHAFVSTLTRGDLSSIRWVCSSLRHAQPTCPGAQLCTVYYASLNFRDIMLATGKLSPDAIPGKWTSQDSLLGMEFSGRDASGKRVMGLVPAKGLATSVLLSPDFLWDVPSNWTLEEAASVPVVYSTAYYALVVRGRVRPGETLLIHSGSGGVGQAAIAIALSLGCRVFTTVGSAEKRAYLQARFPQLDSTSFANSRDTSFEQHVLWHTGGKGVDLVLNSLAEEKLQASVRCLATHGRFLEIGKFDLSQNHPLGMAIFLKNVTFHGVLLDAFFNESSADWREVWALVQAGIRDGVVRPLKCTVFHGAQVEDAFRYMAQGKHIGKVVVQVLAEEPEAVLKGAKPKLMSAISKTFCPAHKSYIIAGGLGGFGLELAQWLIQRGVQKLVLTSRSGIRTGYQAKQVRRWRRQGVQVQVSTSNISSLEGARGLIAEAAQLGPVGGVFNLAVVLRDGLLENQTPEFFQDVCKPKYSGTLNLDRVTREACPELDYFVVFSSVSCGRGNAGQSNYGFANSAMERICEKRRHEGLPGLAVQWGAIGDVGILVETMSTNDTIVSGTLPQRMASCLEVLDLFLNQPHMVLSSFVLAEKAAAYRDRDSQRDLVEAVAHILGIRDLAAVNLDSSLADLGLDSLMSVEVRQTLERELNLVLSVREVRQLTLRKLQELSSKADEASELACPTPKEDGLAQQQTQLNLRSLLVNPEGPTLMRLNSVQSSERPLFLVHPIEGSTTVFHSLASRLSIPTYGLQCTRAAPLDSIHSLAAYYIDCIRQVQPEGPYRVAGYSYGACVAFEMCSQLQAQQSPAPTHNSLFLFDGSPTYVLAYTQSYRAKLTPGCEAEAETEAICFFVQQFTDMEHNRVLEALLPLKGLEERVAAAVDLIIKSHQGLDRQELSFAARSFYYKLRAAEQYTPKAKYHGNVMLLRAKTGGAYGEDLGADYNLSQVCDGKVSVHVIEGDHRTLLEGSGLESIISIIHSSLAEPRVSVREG

For the molecule `c1ccc(OP(Oc2ccccc2)Oc2ccccc2)cc1`, the molecule was classed as inactive in [1], in test [2], in [3], in test [4], in test [5] and in test [6]. In addition, the outcome in test [7], in test [8], in test [9], in test [10], in test [11] and in test [12] was inactive. Besides, the result in [13], in [14], in test [15] and in test [16] was inactive.

Consider `CCCCOCCOP(=O)(OCCOCCCC)OCCOCCCC`, for which the molecule was called inactive in test [1], in [2], in [3], in test [4], in test [5] and in test [6].

For `Cc1ccc(O)cc1C`, the call in [1], in test [4], in test [5], in test [6], in [7] and in test [8] was inactive. Further, the call in test [9], in test [10], in test [11], in test [12], in test [13] and in test [14] was inactive. Moreover, the molecule was classed as inactive in test [15] and in test [16].

Turning to `Oc1ccc(I)cc1`, the concentration at half-maximal activity (AC50) in test [1] is 18.6 µM (active); in [6], 17 µM (active). In addition, the call in test [2], in [3], in [4] and in [5] was inactive.

As for `O=P(Oc1ccccc1)(Oc1ccccc1)Oc1ccccc1`, the AC50 is 1.85 µM (active) in test [1], 1.37 µM (active) in test [6] and 77.7 µM (active) in [10]. Moreover, the call in test [2], in [3], in test [4], in test [7], in test [8] and in [9] was inactive. Also, the call in [11], in [12], in test [13], in [14], in test [15] and in [16] was inactive.

`Cc1ccc(N)cc1N`: the result in [3], in test [4], in test [5], in [7], in [9] and in test [10] was inactive. In addition, the result in test [11], in test [12], in test [13], in test [14], in test [15] and in test [16] was inactive. Also, the concentration at half-maximal activity (AC50) in [8] was 14.7 µM (active).

In the case of `CCN(CC)c1ccccc1`, the call in test [7], in [8], in [9], in test [10], in [11] and in test [12] was inactive. The call in test [13], in [14], in test [15] and in test [16] was inactive.

Regarding `COCCOCCO`, the molecule was classed as inactive in test [7], in [8], in [10], in test [11], in test [12] and in test [13]. The call in [14], in test [15] and in test [16] was inactive.

With `O=[N+]([O-])c1ccc(Cl)c(Cl)c1`, the molecule was called inactive in [7], in [8], in [9], in test [10], in test [11] and in test [12]. Also, the molecule was called inactive in test [13], in [14], in [15] and in [16].

Regarding `CCCN(CCC)c1c([N+](=O)[O-])cc(C(C)C)cc1[N+](=O)[O-]`, the AC50 is 12.7 µM (active) in test [7] and 0.234 µM (active) in [15]. In addition, the call in test [8], in test [9], in test [10], in [11], in test [12] and in test [13] was inactive. Also, the result in test [14] and in [16] was inactive.
